Bioassay records deposited in PubChem BioAssay by The Scripps Research Institute Molecular Screening Center.
ssDAF-12 act: S. stercoralis DAF-12 nuclear receptor activators, primary screen, cell-based, luminescence, HEK293, GRIP1 co-expression, lit1-tk-luc; HEK293 ssDAF-12/GRIP1 lit1-tk-luc reporter; % of 3 µM dafachronic acid response; activation, % at 6.8 µM; AID 652126, 2013; 1% of 370,000 active;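 active means activation above the mean over all tested compounds plus 3 SD, cut at about 0.9% in these data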
DAX1 inh-1: DAX1 (NR0B1) inhibitors on StAR promoter, primary screen, cell-based, luminescence, SF-1 (NR5A1), full-length DAX-1 | 1.1% of 370,000 active | HEK293T StAR-luciferase reporter, SF-1/DAX-1 repression relief | inhibition, % at 6.8 µM | AID 652010, 2013;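 active means inhibition above the mean over all tested compounds plus 3 SD, cut at about 3.6% in these data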;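 further: higher inhibition means more luminescence from relief of DAX-1 repression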
hcDAF-12 act: H. contortus DAF-12 nuclear receptor activators, primary screen, cell-based, luminescence, HEK293, lit1-tk-luc reporter | AID 652067, 2013 | activation, % at 6.8 µM | HEK293 hcDAF-12 lit1-tk-luc reporter; 0% DMSO, 100% Δ7-dafachronic acid | 1.4% of 370,000 active;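 active means activation above the mean of all tested compounds plus 3 SD, cut at about 5.5% in these data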
SMARCA2 act: SMARCA2 (BRM) function activators, primary screen, cell-based, luminescence, high throughput | 1% of 370,000 active | activation, % at 9.1 µM | MG213 cells, MMTV-luciferase reporter, dexamethasone, overnight | AID 652017, 2013; in the data active means activation above about 7.8%
hgDAF12 agonist: H. glycines DAF-12 receptor agonists, primary screen, cell-based, luminescence, HEK293, GAL4 fusion, UAS-luciferase. HEK293 GAL4-hgDAF12 UAS-luciferase reporter, agonist luminescence; normalized to butyrate control. 1.8% of 370,000 active. activation, % at 6.8 µM. AID 687014, 2013;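 active means activation above a cutoff set at the mean of all screened compounds plus 3 SD, cut at about 10% in these data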
DAX1 inh-2: DAX1 (NR0B1) inhibitors, primary screen, cell-based, HEK293, Gal4-DAX1, luciferase luminescence; 0.99% of 340,000 active; inhibition, % at 6.75 µM; Nuclear receptor subfamily 0 group B member 1 (Homo sapiens), P51843; HEK293 Gal4-DAX1 luciferase reporter;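 active means inhibition above the mean over all tested compounds plus 3 SD, cut at about 4.2% in these data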;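 further: inhibition shows as a rise in luminescence from relieved DAX1 repression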
LXRb hcDAF ctr: LXR agonists, Gal4 luciferase reporter, confirmation, counter-screen for hcDAF-12 agonist project, cell-based, luminescence, HEK293, H. contortus campaign | shares compounds with hcDAF-12 act | HEK293 Gal4-LXR tk-luc reporter, 24 h; normalized: DMSO 0%, positive control 100% | activation, % at 6.8 µM | 3,400 tested, under 10 active | AID 743027, 2013;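 active means mean percent activation of the reporter above a cutoff set as the average over tested compounds plus their standard deviation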
Target sequence (P55055 whole entry, looked up, the tested form may be a part): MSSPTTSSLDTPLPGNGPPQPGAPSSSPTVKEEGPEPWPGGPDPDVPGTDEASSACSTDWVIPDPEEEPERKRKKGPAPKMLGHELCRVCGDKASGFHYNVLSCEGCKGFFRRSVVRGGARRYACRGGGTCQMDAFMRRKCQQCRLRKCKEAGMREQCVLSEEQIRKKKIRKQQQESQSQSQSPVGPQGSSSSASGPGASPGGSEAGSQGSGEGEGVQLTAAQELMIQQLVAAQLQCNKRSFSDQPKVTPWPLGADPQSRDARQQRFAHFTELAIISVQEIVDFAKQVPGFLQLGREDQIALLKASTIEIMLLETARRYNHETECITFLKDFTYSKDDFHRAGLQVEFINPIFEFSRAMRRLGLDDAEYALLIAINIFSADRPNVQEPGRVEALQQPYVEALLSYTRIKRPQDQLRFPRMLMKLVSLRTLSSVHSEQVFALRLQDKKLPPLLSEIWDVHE
hcDAF12 conf: H. contortus DAF-12 receptor agonists, confirmation, cell-based, luminescence, HEK293, lit1-tk-luc, triplicate; shares compounds with hcDAF-12 act; HEK293 hcDAF-12 lit1-tk-luc reporter; % of Δ7-dafachronic acid response; activation, % at 6.8 µM; 61% of 3,400 active; AID 743032, 2013;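 active means mean activation across triplicate tests above the threshold derived from the earlier primary screen, cut at about 5.5% in these data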
Numbers stand for hits; 0 = inactive; - = not tested or not shown; ! = not active in a repeat. In the library only some 4.8% were active in any assay of this set; here they are far more common.

SMILES	ssDAF-12 act	DAX1 inh-1	hcDAF-12 act	SMARCA2 act	hgDAF12 agonist	DAX1 inh-2	LXRb hcDAF ctr	hcDAF12 conf
Cc1ccc(CN[C@@H]2CC[C@@]34CCCN3C(=O)CCC[C@H]4C2)cc1	0	-	0	-	0	-	-	-
Cc1ccccc1Cn1cc(CN2[C@H](CC(C)C)COc3cc(Br)ccc3S2(=O)=O)nn1	0	0	0	0	0	-	-	-
CCc1ccc(/C=C/C(=O)C2C(=O)c3ccccc3C2=O)cc1	1.0	0	8.8	0	0	0	0	5.9
CCN(CC)c1ccc(/C=N/N2C(=O)c3ccccc3C2=O)c(O)c1	0	0	6.6	0	0	0	0	0
CNC(=S)N/N=C1\C(=O)c2cccc3cccc1c23	0	0	11	0	0	0	0	9.7
COc1ccc(CCNC(=O)Nc2ccc3c(c2)[C@@]2(CC(=O)N(CC(C)C)C2c2ccccc2)C(=O)N3C)cc1OC (stereo partly specified)	0	0	0	0	0	-	-	-
COc1ccc(OC)c(Nc2ccc(C(=O)O)cc2[N+](=O)[O-])c1	0	0	8.4	0	0	0	0	0
Cc1ccc(/C=C/C(=O)C2C(=O)c3ccccc3C2=O)cc1	0	0	8.7	0	0	0	0	12
COC(=O)CC(=O)CSc1nc2c(cc1C#N)CCCCC2	0	0	10.4	0	11.3	0	0	0
Cc1cc(-c2ccc3c(c2)COc2c4ccccc4nn2-3)on1	0	4.5	9.0	0	0	4.8	0	10
O=C(O)Cc1ccc(N=Nc2c(O)c(C(=O)O)cc3ccccc23)cc1	0	0	6.8	0	0	0	0	0
Cc1cccc(NC(=O)[C@H]2CC(=O)O[C@@H]2c2ccccc2)c1C	0	0	0	0	0	-	-	-
Cc1ccc(Nc2n[nH]c(C)c2[N+](=O)[O-])c(C)c1	0	0	0	0	0	0	-	-
Cc1ccccc1/C=N/NC(=O)CSc1nc2ccccc2o1	0	0	0	0	0	0	-	-
Cc1cccc(-c2cc3c(N=O)c4ccccc4c-3n[nH]2)c1	1.2	3.9	12.1	0	17.0	6.9	0	16.6
O=C(NCc1ccccc1Cl)c1ccc2ccccc2n1	1.1	0	7.7	0	11	0	0	9.1
COc1cccc(N2CCN(C(=O)CN3C(=O)NC4(CCCC4)C3=O)CC2)c1	0	0	0	0	0	0	-	-
O=C1C=CC(=O)N1c1ccc2ccccc2c1	0	0	7.4	0	0	0	0	0
CN(CCOC(=O)CSc1ccccc1)C1CN(Cc2cn(Cc3ccccc3F)nn2)S(=O)(=O)C1 (stereo unspecified)	0	0	0	0	0	-	-	-
CCC(CC)NC(=O)O[C@H]1CC[C@@]23CCCN2C(=O)CCC[C@H]3[C@H]1C	0	-	0	-	0	-	-	-
Cn1c(Cl)c(C(=O)Nc2ccc(Cl)cc2)c2ccccc21	0	0	6.8	0	0	0	0	5.9
C/C(=N\NC(=O)c1ccc(O)cc1)c1ccc2c(c1)Nc1ccccc1S2	0	0	0	0	0	0	-	-
Cc1ccc(NC(=O)[C@@H]2CCCN2S(=O)(=O)c2cccc3cccnc23)c(C)c1	0	-	0	-	0	-	-	-
COC(=O)C1=C(C)N(Cc2ccccc2C(F)(F)F)C(=NCc2ccc(C(F)(F)F)cc2)NC1c1cccc(F)c1 (stereo unspecified)	0	0	0	0	0	-	-	-
O=C(Nc1ccccc1N1CCCC1)c1cc2ccccc2o1	1.9	0	7.5	0	12	0	0	6.7
SMILES	ssDAF-12 act	DAX1 inh-1	hcDAF-12 act	SMARCA2 act	hgDAF12 agonist	DAX1 inh-2	LXRb hcDAF ctr	hcDAF12 conf
CC(C)N1Cc2nnn(Cc3ccc(F)cc3)c2-c2cc(F)ccc2S1(=O)=O	0	0	0	0	0	-	-	-
COc1ccccc1/C=N/Nc1nncc2ccccc12	0	0	0	0	0	0	-	-
O=C(Nc1nnc(SCc2ccc(Cl)cc2)s1)c1ccco1	0	0	6.9	0	0	0	0	0
Cc1ccc2c(c1)sc(=NC(=O)C1CC1)n2C	1.7	0	8.7	0	13	0	0	14
COc1ccc(C(c2c(C)n(C)n(-c3ccccc3)c2=O)c2c(C)n(C)n(-c3ccccc3)c2=O)cc1OC	0	0	0	0	0	0	-	-
CCCCNc1nnc(SCC(=O)c2c[nH]c3ccccc23)s1	0	0	12	0	0	0	0	0
CC(C)=CC(=O)Nc1nnc(C)s1	0	0	0	0	0	0	-	-
COC1=C[C@H](C(=O)NCc2ccc(Br)cc2)C(C)C(c2ccccc2)CC1=O (stereo partly specified)	0	0	0	0	0	-	-	-
COC(=O)C1CN(Cc2ccc(Cl)cc2)CCS(=O)(=O)N1Cc1cn(Cc2ccc(C)cc2)nn1 (stereo unspecified)	0	0	0	0	0	-	-	-
COC(=O)c1c[nH]n2c(=O)c(Cl)c(C)nc12	0	0	8.7	0	0	0	0	0
COc1ccc(Nc2cccc3ccccc23)cc1	1.3	0	6.9	0	0	0	0	6.5
c1ccc(NC2=Nc3ccccc3CS2)cc1	0	0	7.2	0	13	0	0	7.5
COc1cc2c(c(Br)c1N)-c1cc(Br)c(N)cc1C2=O	0	0	6.9	0	0	0	0	8.8
COc1ccc(C(=O)C[n+]2ccc3ccccc3c2C)cc1	1.8	0	13	0	0	8.6	0	14
COC(=O)c1ccc2c(C(C)c3ccccc3O)c[nH]c2c1 (stereo unspecified)	0	0	0	0	0	-	-	-
COc1ccc2c(C(=O)CN3CCSCC3)c[nH]c2c1	0	0	6.6	0	0	0	0	0
Cc1nc(NC(=O)c2cccnc2Cl)sc1C	0	0	8.5	0	0	0	0	0
COC(=O)[C@]12C[C@H](CC(=O)N3CCN(C(=O)C4CC4)CC3)C(=O)N(Cc3ccc(Cl)cc3Cl)C1=C[C@H](C(C)C)O[C@@H]2C1CC1	0	0	0	0	0	-	-	-
CCc1ccc(OCC(=O)NC(C)(C)C)cc1	0	0	11	0	0	0	0	0
